From PubChem BioAssay
The list is a sample of the results.
aSyn 5UTR act: Activators via SNCA 5'UTR binding, MLPCN; actives 7.1% (n = 300,000); alpha-synuclein 5'UTR reporter, activators screen; activity score, % (tested at 7.5 µM), hits read low; in the data active = activity score below about -60%
Of the large screens only hits and unclear results are named; the others gave an inactive call.

Cc1ccc(Oc2cc(C)nc(-c3ccccc3O)n2)cc1	aSyn 5UTR act -69
COc1ccc(C(=O)Nc2nc3ccccc3[nH]2)cc1OC	aSyn 5UTR act -147.1
O=S(=O)(Nc1cccc(-c2ccc(N3CCCCCC3)nn2)c1)c1ccc(C(F)(F)F)cc1	aSyn 5UTR act -88
COC(=O)c1ccc(NC(=O)Nc2ccccc2C)cc1	aSyn 5UTR act -106.6
C/C(N)=C(/C#N)C(=O)CSc1nc2cc(Cl)ccc2s1	aSyn 5UTR act -116
CCN(CC)S(=O)(=O)c1ccc2c(c1)C(=NO)c1cc(S(=O)(=O)N(CC)CC)ccc1-2	none
CN(C)CCCN(C(=O)c1ccco1)c1nc2cc3c(cc2s1)OCO3	aSyn 5UTR act -185.1
N=c1c(C(=O)NCCN2CCOCC2)cc2c(=O)n3ccccc3nc2n1CCc1ccccc1	aSyn 5UTR act -83
O=C(Nc1ccc(F)cc1)Nc1ccccc1F	aSyn 5UTR act -179.6
O=C(/C=C/c1ccc(F)cc1)N1CCCc2ccccc21	aSyn 5UTR act -65
COc1ccc(OC)c(NC(=O)NC2(C(F)(F)F)Oc3ccccc3O2)c1	aSyn 5UTR act -73
COc1ccc2c(n1)Sc1nc3ccccc3nc1N2	aSyn 5UTR act -136.0
Cc1ccc(-c2csc(NC(=S)NC(=O)c3cc4ccccc4o3)n2)cc1	aSyn 5UTR act -66
Cc1nc(Nc2ccccc2)sc1C(=O)c1ccc(F)cc1	aSyn 5UTR act -94
Cc1ccc(Cl)c(NC(=O)CCl)c1Cl	aSyn 5UTR act -87
O=[N+]([O-])c1cccnc1Oc1ccc(C2SCCS2)cc1	aSyn 5UTR act -106.3
COC(=O)c1ccc(C)c(NS(=O)(=O)c2ccc3c(c2)OCCO3)c1	none
Cc1cc(SCC(=O)N/N=C/c2ccc(O)cc2O)c(C)cc1Br	none
CC1CCN(C(=O)COC(=O)c2ccccc2NC(=O)c2ccco2)CC1	aSyn 5UTR act -73
CCC1CCC(C(=O)NC(C(=O)Nc2ccc3c(c2)OCCO3)C(C)C)CC1 (stereo not drawn)	aSyn 5UTR act -84.1
O=C(NCCc1cccs1)C1CC(c2ccc([N+](=O)[O-])cc2)=NO1 (stereo not drawn)	aSyn 5UTR act -157
CN(C)c1ccc(/C=C/C(=O)c2cc(Cl)ccc2O)cc1	aSyn 5UTR act -96
O=C(Nc1cccs1)Nc1ccc(F)cc1F	aSyn 5UTR act -119
Oc1c(N=NC(=S)Nc2ccccc2F)c2ccccc2n1Cc1ccccc1Cl	none
O=C1c2ccccc2NC(c2ccccn2)N1c1ccc(Cl)cc1 (stereo not drawn)	aSyn 5UTR act -138
Oc1c(C=Nc2ccccc2Cl)[nH]c2ccccc12	aSyn 5UTR act -101
Cc1cc(NC(=O)CC2CCCC2)ccc1Br	aSyn 5UTR act -123
O=C(NC(=S)Nc1ccc(O)cc1)c1cncc(Br)c1	aSyn 5UTR act -71
CCOC(=O)c1[nH]c(C)c(C(=O)c2cc(F)ccc2F)c1C	none
CCOC(=O)c1sc(NC(=O)Nc2ccccc2Cl)cc1C	aSyn 5UTR act -94.9
Fc1ccc2c(Cl)c(-c3nnc(-c4cccs4)o3)sc2c1	aSyn 5UTR act -178
Cc1cccc(/C(N)=N/OC(=O)N2c3ccccc3Sc3ccccc32)c1	aSyn 5UTR act -70
Cc1ccc(S(=O)(=O)Nc2cccc3cccnc23)cc1	none
COc1ccc(-c2nnc(SCC(=O)N3CCCC3)o2)c(OC)c1	aSyn 5UTR act -82.8
O=c1[nH]c(/C(Cl)=C/c2cccc(F)c2)nc2cc(C(F)(F)F)ccc12	aSyn 5UTR act -161.9
COc1ccccc1/C=C\C=N\NC(=O)c1ccco1	aSyn 5UTR act -97.9
Cc1ccc(-c2csc(N/N=C/c3ccco3)n2)cc1	aSyn 5UTR act -232
CC1(C)Cc2c(sc3ncnc(NNC(=S)NCc4ccccc4)c23)CO1	none
COc1cc(C2=NOC(C(=O)Nc3ccc(C(C)=O)cc3)C2)cc(OC)c1OC (stereo not drawn)	aSyn 5UTR act -79.9
CCc1ccc(NC(=S)NC(=O)CC(C)C)cc1	aSyn 5UTR act -154.0
O=C(NC(=S)Nc1ccccc1Br)c1ccco1	aSyn 5UTR act -86
COC(=O)c1cc(-c2c(C)nn(-c3ccccc3)c2C)n[nH]1	aSyn 5UTR act -87.4
O=C(NN=C1CCCCCC1)c1cccs1	aSyn 5UTR act -75
CCCN1CCC(=O)N(CCSc2ccc(C)cc2)CC1	aSyn 5UTR act -79
O=C(CSc1ccccc1)NC1CCCCCC1	aSyn 5UTR act -82
COc1ccc(-c2oc3ccccc3c2C(=O)OCc2ccccc2)cc1	aSyn 5UTR act -101.6
COc1ccccc1-c1nnc(NC(C)=O)s1	aSyn 5UTR act -91
COc1ccc(CCn2c(=N)c(C(=O)NCc3ccco3)cc3c(=O)n4ccccc4nc32)cc1	aSyn 5UTR act -73
Cc1ccnc(Nc2nc(-c3ccc(Cl)cc3)cs2)c1	aSyn 5UTR act -163
Cc1cc(C(=O)NC2CCCc3c2cnn3-c2cccc(C)c2C)no1 (stereo not drawn)	aSyn 5UTR act -117.7
CCOc1cc(NC(=S)N2CCC(C(N)=O)CC2)c(C(=O)OC)cc1OCC	none
Cc1csc(=NC(=O)c2ccccc2)n1C	aSyn 5UTR act -126
COc1cc(NC(=O)C/C(C)=N/NC(=O)Cc2ccccc2)c(OC)cc1Cl	aSyn 5UTR act -68.8
Cc1ccc(C(=O)Nc2nccc(-c3cccs3)n2)cc1	aSyn 5UTR act -66.1
N/C(=N\OC(=O)c1cccc(Br)c1)c1ccccn1	none
O=C(OCCN1C(=O)c2cccc3c(N4CCOCC4)ccc(c23)C1=O)c1ccc(Cl)cc1Cl	none
COc1ccc(-c2nnc(SCC(C)C)o2)cc1	aSyn 5UTR act -102
Cc1ccsc1CN(C)C(=O)C1CCC(=O)N(CCc2cccc(F)c2)C1 (stereo not drawn)	aSyn 5UTR act -91
O=C(Cn1ncc(N2CCOCC2)c(Br)c1=O)c1ccc(Cl)cc1	aSyn 5UTR act -111
COc1ccc(C(=O)/C=C/C(=O)N(CC(=O)NC2CCCCC2)Cc2ccccc2)c(O)c1	none
Cc1c(O)ccc(C(=O)COc2ccc(F)cc2)c1O	aSyn 5UTR act -153.7
CSc1ccc(CNc2ccccn2)cc1	aSyn 5UTR act -100
CNC(=O)c1sc2nc(-c3ccc(OC)cc3)cn2c1C	aSyn 5UTR act -138.5
CO/N=C/C(C#N)=C/c1ccc(OC)cc1	aSyn 5UTR act -81
Cc1cc(C)cc(NC(=S)N=Nc2c(O)n(C)c3ccc(S(=O)(=O)N4CCOCC4)cc23)c1	none
S=C(Nc1ccc2cn[nH]c2c1)Nc1ccccc1Cl	aSyn 5UTR act -166
COC(=O)CCS(=O)(=O)c1nc(-c2ccccc2)cc(C(F)(F)F)n1	aSyn 5UTR act -73.2
COc1ccc(/C=N/Nc2nncc3ccccc23)c(OC)c1	aSyn 5UTR act -159
N/C(=N\OC(=O)/C=C/c1ccccc1)c1cccnc1	aSyn 5UTR act -159.2
CC(C)OC(=O)/C(C#N)=C/c1ccc(-c2ccc(SC(F)F)cc2)o1	aSyn 5UTR act -88
CCCNC(=O)C(=O)Nc1ccc(N(C)C)cc1	aSyn 5UTR act -126
Cc1cc(C)c2c(c1)/C(=N\N=c1\sc3ccccc3n1C)C(=O)N2	aSyn 5UTR act -106.7
O=C(O)COc1cccc2ccccc12	aSyn 5UTR act -65
COc1cccc2sc(N(CCCN(C)C)C(=O)c3ccc(S(=O)(=O)N4CCCc5ccccc54)cc3)nc12	none
Cc1ccc(C(=O)Nc2ccc3ccccc3c2)cc1	none
Cc1ccc(-c2cc(C(=O)N/N=C/c3c[nH]c4ccccc34)[nH]n2)cc1	none
O=S(=O)(Nc1cccc(-c2ccc(N3CCCCCC3)nn2)c1)c1ccccc1F	aSyn 5UTR act -128
CC(=O)c1coc2c1cc(O)c1ccccc12	aSyn 5UTR act -83
Cc1c(C(=O)Nc2ccc(Cl)cn2)oc2ccccc12	aSyn 5UTR act -91.0
CN=c1scc(-c2ccccc2F)n1/N=C/c1ccc[nH]1	none
c1ccc2c(SCc3cn4ccccc4n3)nncc2c1	aSyn 5UTR act -70
